Bioassay records from PubChem BioAssay.
The list is not random: actives were taken first. Their share in the collection is about 27%.
CYP2C9 inhib – blockers of cytochrome P450 2C9 activity – biochemical, luminescence, ADME assay, primary screen; P11712; CYP2C9 Supersomes, luciferin-H conversion; 96,000 compounds, 20% hits; inhibition, % at 5 µM;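 active = blocking of liver enzyme CYP2C9 beyond about 50% at 5 µM, limit read from the data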
Target sequence (P11712 whole entry, looked up): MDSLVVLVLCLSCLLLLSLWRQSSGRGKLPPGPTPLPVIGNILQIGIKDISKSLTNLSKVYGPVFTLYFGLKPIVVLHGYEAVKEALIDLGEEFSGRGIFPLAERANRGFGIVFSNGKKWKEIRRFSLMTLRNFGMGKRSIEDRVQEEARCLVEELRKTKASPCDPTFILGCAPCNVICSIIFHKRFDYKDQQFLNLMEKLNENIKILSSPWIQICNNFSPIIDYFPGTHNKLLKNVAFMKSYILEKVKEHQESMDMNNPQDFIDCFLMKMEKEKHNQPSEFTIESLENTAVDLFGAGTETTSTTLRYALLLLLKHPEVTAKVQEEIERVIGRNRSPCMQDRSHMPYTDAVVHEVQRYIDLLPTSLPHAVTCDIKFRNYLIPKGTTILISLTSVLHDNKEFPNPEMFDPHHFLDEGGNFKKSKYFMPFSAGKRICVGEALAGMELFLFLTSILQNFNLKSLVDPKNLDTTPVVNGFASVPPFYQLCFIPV
CYP2C19 act – human CYP2C19 activators, primary screen, biochemical, luminescence; recombinant CYP2C19, luciferin-H EGE luminescence; active compounds read high; 0 = fully inhibited enzyme, 1 = untreated enzyme; AID 1025, 2008; 96,000 tested, under 10 active; activation factor at 5 µM; Cytochrome P450 2C19 (Homo sapiens), P33261;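 active = activation factor of at least 2 at 5 µM in the primary screen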
CYP2C9 act – human CYP2C9 activators, primary screen, biochemical, luminescence; recombinant CYP2C9, luciferin-H conversion; active compounds read high; factor 1 = untreated enzyme, 0 = blocked; 96,000 compounds, 1.4% hits; AID 1024, 2008; activation factor at 5 µM; Cytochrome P450 2C9 (Homo sapiens), P11712;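 active = activation factor of 2 or more for CYP2C9 at a 5 µM dose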
CYP2C19 inh – blockers of cytochrome P450 2C19 activity – biochemical, luminescence, ADME assay, primary screen; P33261; CYP2C19 Supersomes, luciferin-H EGE luminescence, 30 min; inhibition, % at 5 µM; 96,000 compounds, 21% hits;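 active = CYP2C19 inhibition above a set limit at 5 µM in the primary screen, cut at about 50% in these data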
Cav3 T inh – Cav3.2 calcium influx blockers – cell-based, Fluo-4 calcium fluorescence, FDSS, MLSMR library, primary screen; 100,000 compounds, 4% hits; B-score at 10 µM; Cav3.2-expressing cells; active compounds read low;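 active = single-dose well whose peak fluorescence ratio is a statistical outlier from its plate by either plate-standardised score or position-corrected B-score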
A number is an active result; . = inactive; / = no result given.

SMILES	CYP2C9 inhib	CYP2C19 act	CYP2C9 act	CYP2C19 inh	Cav3 T inh
C=CCOC(=O)C1=C[C@@H](c2cn(C(C)=O)c3ccccc23)C[C@@H](OCc2ccc(CO)cc2)O1	/	/	/	/	.
Cc1ccccc1-c1coc2cc(O)ccc2c1=O	.	.	2.5	.	.
Cc1cc(C)n(C(=O)CSc2ccc(Cl)cc2)n1	.	.	.	.	/
CN(c1ccc(C(=O)N2CCCCC2)cc1)S(C)(=O)=O	.	.	.	.	.
Cc1nc2ccc(NC(=O)Cc3cccs3)cc2s1	65	.	.	59	.
COc1ccc(O)c(/C=N/Nc2nc(Nc3ccccc3)nc(-n3nc(C)cc3C)n2)c1	.	.	.	.	-4.45
CC(=O)Cc1nsc(Nc2ccccc2)n1	.	.	.	77	.
CCOc1cc(C(=O)OCC(=O)NCc2ccco2)cc(OCC)c1OCC	57	.	.	58	.
O=S(=O)(NC1CC1)c1ccc(S(=O)(=O)N2CCCC3(CCCCC3)C2)cc1	.	.	.	.	.
CN(C)[C@H]1N(C(=O)c2ccc(Br)cc2)N=C2c3ccccc3S(=O)(=O)N21	57	.	.	.	.
Cc1cc(=O)[nH]c(SCc2cc(=O)n3nc(C)sc3n2)n1	.	.	.	.	.
Cc1ccnc(NC(=O)CCC2COc3ccccc3O2)c1 (stereo not given)	55	.	.	82	/
Cc1ccc(/C=N/NC(=O)Cc2c[nH]c3ccccc23)c(C)c1	.	.	.	.	/
CCn1c(NCc2ccccn2)nc2ccccc21	/	/	/	/	.
Cc1cc(C)c2oc(-c3ccc(C)c(NC(=S)NC(=O)/C=C/c4ccco4)c3)nc2c1	.	.	.	97	.
CC(C)CNC(=O)c1ccc(COc2ccc(Cl)cc2Cl)o1	76	.	.	.	-4.5
Oc1c(C(c2cccs2)N2CCC3(CC2)OCCO3)sc2ncnn12 (stereo not given)	58	.	.	87	.
CCc1nnc(NC(=O)C(NS(=O)(=O)c2ccc3c(c2)OCCO3)C(C)C)s1 (stereo not given)	90	.	.	95	.
Clc1nc(NCc2cccnc2)nc(N2CCOCC2)n1	/	/	/	/	.
O=c1c2ccccc2c2ccccc2c(=O)n1Cc1ccco1	72.7	.	.	81.4	.
O=C(Cc1coc2cc3c(cc12)CCC3)OCc1cc(=O)n2c(n1)sc1ccccc12	.	.	.	.	.
Clc1ccc(-c2nnc3sc(-c4ccc(Br)o4)nn23)c(Cl)c1	.	.	.	58	/
N#Cc1nc(COc2ccc(Br)cc2)oc1N1CCCC1	65	.	.	99	.
O=S(=O)(c1ccc(Cl)cc1)n1ccc2cccnc21	/	/	/	/	.
O=c1ccc(Cc2ccccn2)n[nH]1	.	.	.	.	.
SMILES	CYP2C9 inhib	CYP2C19 act	CYP2C9 act	CYP2C19 inh	Cav3 T inh
C=C(C)CC1N(c2cccc(OC)c2)C(=O)[C@@H]2C(C(=O)O)[C@H]3C=C[C@@]12O3 (stereo not given in full)	.	.	.	.	.
COc1cc2c(cc1NC(=O)COC(=O)Cn1cnc3ccccc31)oc1ccccc12	61	.	.	.	.
CS(=O)(=O)N(Cc1cc2ccccc2[nH]c1=O)C1CCCCC1	.	.	.	.	/
O=C(c1ccco1)N1CCN(C(=O)c2ccc(COc3ccc(Cl)cc3Cl)o2)CC1	/	/	/	/	-5.8
CCc1nc(SCC(=O)NNC(=O)C2CCCCC2)c2ccccc2n1	.	.	.	.	.
O=C(CSc1ncc(-c2ccc(F)cc2)n1Cc1ccco1)Nc1ccc2c(c1)OCO2	73	.	.	.	-4.8
Cc1cccc(C(=O)NC(=S)Nc2ccc(S(=O)(=O)N3CCN(C)CC3)cc2)c1	71.0	.	.	78.8	.
COC(=O)C(C)Sc1nc2c(c(-c3ccc(OC)cc3)c1C#N)-c1ccccc1C2=O (stereo not given)	/	/	/	/	.
CCOC(=O)c1c(NC(=O)CN2CCOCC2)sc2c1CCCC2	100	.	.	99	.
COCCNC(=O)CSCc1nc(-c2ccc(SC)cc2)oc1C	.	.	.	.	.
Cc1nn2c(N3CCOCC3)c3c(nc2c1-c1ccccc1)CCCC3	77	.	.	.	.
Cc1ccc(SC(C)C(=O)Nc2c(C)n(C)n(-c3ccccc3)c2=O)cc1 (stereo not given)	.	.	.	.	.
O=C(CN1CCOc2ccccc21)N1CCN(c2cccc(Cl)c2)CC1	/	/	/	/	.
CC1(c2nnc(-c3ccccc3)o2)CC(c2ccc([N+](=O)[O-])cc2)=NO1 (stereo not given)	/	/	/	/	.
CCOc1ccc(C(C)=O)cc1COc1ccc(-n2cnnn2)cc1	78	.	.	97	.
O=C(CSc1ccc(Cl)cc1)N1CCOCC1	.	.	.	74	.
Cc1ccc(N2CCN(S(=O)(=O)c3ccc(F)c(C)c3)CC2)c(C)c1	91	.	.	84	.
CCCCCC(/C=N/Nc1ccc(S(=O)(=O)N2CCOCC2)cc1[N+](=O)[O-])=C\c1ccccc1	82	.	.	.	.
O=C(Nc1ccccc1Cl)c1cc(S(=O)(=O)N2CCCCC2)ccc1N1CCOCC1	.	.	.	.	-6.3
CCOc1ccc(-n2cnnn2)cc1S(=O)(=O)N1CCCCC1	.	.	.	.	.
CCn1c(SCc2nc3sc(C(=O)O)c(C)c3c(=O)[nH]2)nc2ccccc21	55	.	.	.	/
COc1ccc(S(=O)(=O)NCCSCc2ccco2)cc1Cl	.	.	2.1	95	-6
CC(C)(C)NC(=O)CN(C(=O)CS(=O)CC(=O)Nc1ccc(F)cc1)c1ccccc1 (stereo not given)	71	.	.	.	.
Cc1ccc(S(=O)(=O)N/N=C2/CC(c3ccccc3)Oc3ccccc32)cc1 (stereo not given)	80	.	.	.	.
COC(=O)c1ccc(COc2ccccc2/C=N/NS(=O)(=O)c2ccccc2)cc1	.	.	.	.	.
CCCN(CC1CC1)C(=O)COC(=O)c1[nH]c(C)c(C(=O)OCC)c1C	.	.	.	60.5	.
C=CCSC1=C(C#N)C(c2ccccc2OCC)C(C#N)C(=O)N1 (stereo not given)	53.7	.	.	55.3	.
NCC(O)COCCC12CC3CC(CC(C3)C1)C2 (stereo not given)	.	.	.	87.9	.
NC(=O)c1c(NC(=O)c2cccs2)sc2c1CCCCCC2	85	.	.	84	.
